Results: PubChem BioAssay (EPA / NIEHS)
The source made the active and inactive calls. The calls were made as follows: active = hit-call score of the fitted dose curve at least 0.9, where 1 is the maximum; inactive = score below 0.9.

Tests used:
Settings in all cases: mRNA level, 48 h; actives raise or lower the signal
[1] = read-out: ABC Transporter (ABCB11), ABCB11 (gene 8647); test: LTEA_HepaRG_ABCB11: Life Technologies and Expression Analysis (LTEA) Assay for ABC Transporter (ABCB11) using HepaRG (AID 2283463)
Method in brief: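 ABCB11 transcript levels are read by Fluidigm TaqMan qRT-PCR after 48 h chemical treatment of human HepaRG cells. Concentrations span 100 uM downward in half-log steps with 0.5% DMSO; gain or loss is fitted against DMSO controls.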

[2] = read-out: Broad substrate specificity ATP-binding cassette transporter ABCG2 (Homo sapiens) (UniProt Q9UNQ0); test: LTEA_HepaRG_ABCG2: Life Technologies and Expression Analysis (LTEA) Assay for ABC Transporter (ABCG2) using HepaRG (AID 2283465)
Method in brief: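 Read-out is ABCG2 mRNA induction or loss quantified by qRT-PCR after 48 h chemical treatment of human HepaRG cells, normalized to three housekeeping genes. Concentrations reached 100 uM top in half-log steps; fitting was bidirectional against 0.5% DMSO.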

[3] = read-out: Peroxisomal acyl-coenzyme A oxidase 1 (ACOX1) gene, ACOX1 (gene 51); test: LTEA_HepaRG_ACOX1: Life Technologies and Expression Analysis (LTEA) Assay for Peroxisomal acyl-coenzyme A oxidase 1 (ACOX1) gene using HepaRG (AID 2283467)
Method in brief: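 Measured by qRT-PCR against three housekeeping genes: ACOX1 transcript change in human HepaRG cells after 48 h dosing. Concentrations ran up to 100 uM in half-log steps. Curves were fitted bidirectionally relative to 0.5% DMSO.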

[4] = read-out: Bcl-2 (BAD) gene, BAD (gene 572); test: LTEA_HepaRG_BAD: Life Technologies and Expression Analysis (LTEA) Assay for Bcl-2 (BAD) gene using HepaRG (AID 2283469)
Method in brief: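 BAD transcript change, measured by qRT-PCR against three housekeeping genes and fitted in both directions relative to 0.5% DMSO, after 48 h chemical treatment of human HepaRG liver cells at concentrations up to 100 uM.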

[5] = read-out: Bcl-2 (BAX) gene, BAX (gene 581); test: LTEA_HepaRG_BAX: Life Technologies and Expression Analysis (LTEA) Assay for Bcl-2 (BAX) gene using HepaRG (AID 2283470)
Method in brief: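 Differentiated HepaRG cells exposed 48 h in serum-free induction medium, eight half-log concentrations from 100 uM, in duplicate, 0.5% DMSO vehicle. BAX mRNA by TaqMan qRT-PCR, normalised to ACTB, GAPDH and POLR2A.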

[6] = read-out: adenosine kinase (ADK) gene, ADK (gene 132); test: LTEA_HepaRG_ADK: Life Technologies and Expression Analysis (LTEA) Assay for adenosine kinase (ADK) gene using HepaRG (AID 2283471)
Method in brief: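 Following 48 h exposure of HepaRG cells in 0.5% DMSO (top concentration 100 uM, duplicate wells), ADK mRNA induction or suppression was measured by qRT-PCR, normalised to ACTB/GAPDH/POLR2A, and fitted bidirectionally relative to vehicle.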

[7] = read-out: Alpha-fetoprotein (AFP) gene, AFP (gene 174); test: LTEA_HepaRG_AFP: Life Technologies and Expression Analysis (LTEA) Assay for Alpha-fetoprotein (AFP) gene using HepaRG (AID 2283472)
Method in brief: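 Differentiated human HepaRG cells exposed 48 h in serum-free induction medium, 8-point half-log series from 100 uM in 0.5% DMSO, duplicate. AFP mRNA by qRT-PCR, normalized to ACTB, GAPDH, POLR2A; bidirectional fit vs DMSO.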

BCL2L11 (gene 10018) = test: LTEA_HepaRG_BCL2L11: Life Technologies and Expression Analysis (LTEA) Assay for Bcl-2 (BCL2L11) gene using HepaRG (AID 2283473)
Method in brief: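 Differentiated human HepaRG cells in serum-free induction medium were exposed in duplicate for 48 h to eight concentrations (top 100 uM, half-log steps, 0.5% DMSO). BCL2L11 mRNA was quantified by TaqMan qRT-PCR, normalized to ACTB/GAPDH/POLR2A, bidirectional fit versus DMSO.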

[8] = read-out: Apolipoprotein A-V (APOA5) gene, APOA5 (gene 116519); test: LTEA_HepaRG_APOA5: Life Technologies and Expression Analysis (LTEA) Assay for Apolipoprotein A-V (APOA5) gene using HepaRG (AID 2283474)
Method in brief: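 Differentiated human HepaRG cells were exposed in duplicate for 48 h to eight half-log concentrations from 100 uM in 0.5% DMSO. APOA5 mRNA was quantified by TaqMan qRT-PCR, normalized to ACTB, GAPDH and POLR2A, and fitted bidirectionally against DMSO.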

[9] = read-out: Apoptosis regulator Bcl-2 (Homo sapiens) (UniProt P10415); test: LTEA_HepaRG_BCL2: Life Technologies and Expression Analysis (LTEA) Assay for Bcl-2 gene using HepaRG (AID 2283475)
Method in brief: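 Differentiated human HepaRG cells in serum-free induction medium exposed 48 h, in duplicate, to 8-point half-log series from 100 uM in 0.5% DMSO. BCL2 mRNA by qRT-PCR (TaqMan/Fluidigm), normalized to ACTB, GAPDH, POLR2A; bidirectional fit against DMSO.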

Caspase-3 (Homo sapiens) = Caspase-3 (Homo sapiens) (UniProt P42574); test: LTEA_HepaRG_CASP3: Life Technologies and Expression Analysis (LTEA) Assay for cysteine-aspartic acid protease (CASP3) using HepaRG (AID 2283477)
Method in brief: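 Differentiated human HepaRG cells in serum-free induction medium were exposed 48 h to 8-point half-log concentrations from 100 uM (0.5% DMSO vehicle). CASP3 mRNA was measured by qRT-PCR, normalised to ACTB, GAPDH and POLR2A, with bidirectional fitting against DMSO.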

[10] = read-out: Cytochrome P450 (CYP24A1), CYP24A1 (gene 1591); test: LTEA_HepaRG_CYP24A1: Life Technologies and Expression Analysis (LTEA) Assay for Cytochrome P450 (CYP24A1) using HepaRG (AID 2283478)
Method in brief: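 Differentiated HepaRG cells, pre-cultured 48 h, were exposed in duplicate for 48 h in serum-free induction medium to 8 half-log concentrations (top 100 uM, 0.5% DMSO). CYP24A1 mRNA was quantified by TaqMan qRT-PCR, normalized to ACTB/GAPDH/POLR2A, fitted bidirectionally versus DMSO.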

[11] = read-out: Cytochrome P450 (CYP1A2), CYP1A2 (gene 1544); test: LTEA_HepaRG_CYP1A2: Life Technologies and Expression Analysis (LTEA) Assay for Cytochrome P450 (CYP1A2) using HepaRG (AID 2283479)
Method in brief: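 Differentiated human HepaRG cells in serum-free induction medium were exposed in duplicate for 48 h to 8-point half-log concentrations up to 100 uM in 0.5% DMSO. CYP1A2 mRNA measured by qRT-PCR, normalized to ACTB, GAPDH, POLR2A; bidirectional fit vs DMSO.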

[12] = read-out: cysteine-aspartic acid protease (CASP8), CASP8 (gene 841); test: LTEA_HepaRG_CASP8: Life Technologies and Expression Analysis (LTEA) Assay for cysteine-aspartic acid protease (CASP8) using HepaRG (AID 2283480)
Method in brief: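 HepaRG, 48 h exposure, duplicate wells; 8 conc, half-log from 100 uM, 0.5% DMSO. Serum-free induction medium. CASP8 mRNA by TaqMan qRT-PCR, norm. ACTB/GAPDH/POLR2A; gain/loss fitted vs DMSO.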

[13] = read-out: Cytochrome P450 (CYP2B6), CYP2B6 (gene 1555); test: LTEA_HepaRG_CYP2B6: Life Technologies and Expression Analysis (LTEA) Assay for Cytochrome P450 (CYP2B6) using HepaRG (AID 2283481)
Method in brief: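 Differentiated HepaRG cells, serum-free induction medium, exposed 48 h in duplicate to 8-point half-log concentrations from 100 uM in 0.5% DMSO. CYP2B6 mRNA by qRT-PCR, normalized to ACTB, GAPDH, POLR2A; bidirectional fit versus DMSO.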

[14] = read-out: Cytochrome P450 2C19 (Homo sapiens) (UniProt P33261); test: LTEA_HepaRG_CYP2C19: Life Technologies and Expression Analysis (LTEA) Assay for CYP2C19 using HepaRG (AID 2283482)
Method in brief: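 Differentiated human HepaRG cells were exposed for 48 h in serum-free induction medium to 8 concentrations (top 100 uM, half-log steps, 0.5% DMSO). CYP2C19 mRNA was measured by qRT-PCR, normalized to ACTB/GAPDH/POLR2A, and fitted bidirectionally against DMSO.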

[15] = read-out: ATP-citrate lyase (ACLY), ACLY (gene 47); test: LTEA_HepaRG_ACLY: Life Technologies and Expression Analysis (LTEA) Assay for ATP-citrate lyase (ACLY) using HepaRG (AID 2283466)
Method in brief: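 HepaRG, 48 h exposure, 8-pt half-log dilutions (top 100 uM), 0.5% DMSO. Readout: ACLY mRNA, TaqMan qRT-PCR, housekeeping-normalized (ACTB/GAPDH/POLR2A). Bidirectional curve fit vs DMSO.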

[16] = read-out: Alkaline Phosphatase, Placental (ALPP) gene, ALPP (gene 250); test: LTEA_HepaRG_ALPP: Life Technologies and Expression Analysis (LTEA) Assay for Alkaline Phosphatase, Placental (ALPP) gene using HepaRG (AID 2283468)
Method in brief: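 Differentiated human HepaRG cells were plated and cultured 48 h, then exposed in duplicate for 48 h in serum-free induction medium to eight half-log concentrations from 100 uM in 0.5% DMSO. ALPP mRNA was measured by TaqMan qRT-PCR, normalized to ACTB, GAPDH, POLR2A.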

Measured: AC50

Cytochrome P450 2C19 (Homo sapiens), sequence (P33261 whole entry, looked up): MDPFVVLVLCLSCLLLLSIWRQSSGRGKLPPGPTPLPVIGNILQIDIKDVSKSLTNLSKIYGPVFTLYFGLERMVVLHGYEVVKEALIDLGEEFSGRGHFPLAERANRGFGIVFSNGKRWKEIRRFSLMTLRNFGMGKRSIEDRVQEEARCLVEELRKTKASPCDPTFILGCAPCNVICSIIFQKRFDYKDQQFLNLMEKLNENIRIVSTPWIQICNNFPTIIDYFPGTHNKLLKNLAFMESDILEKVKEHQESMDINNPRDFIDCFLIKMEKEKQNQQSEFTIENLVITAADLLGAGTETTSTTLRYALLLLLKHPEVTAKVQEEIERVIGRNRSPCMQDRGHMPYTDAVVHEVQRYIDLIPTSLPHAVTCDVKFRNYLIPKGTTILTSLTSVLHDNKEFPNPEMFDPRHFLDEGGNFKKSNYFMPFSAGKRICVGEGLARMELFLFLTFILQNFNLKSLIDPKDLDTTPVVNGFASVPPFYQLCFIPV
Apoptosis regulator Bcl-2 (Homo sapiens), sequence (P10415 whole entry, looked up): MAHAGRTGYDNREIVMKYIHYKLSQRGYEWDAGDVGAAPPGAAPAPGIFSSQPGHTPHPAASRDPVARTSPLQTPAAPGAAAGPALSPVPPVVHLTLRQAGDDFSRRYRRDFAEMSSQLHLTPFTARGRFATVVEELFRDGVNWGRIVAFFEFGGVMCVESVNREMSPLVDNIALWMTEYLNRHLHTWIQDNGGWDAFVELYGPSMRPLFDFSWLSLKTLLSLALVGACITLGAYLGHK
Caspase-3 (Homo sapiens), sequence (P42574 whole entry, looked up): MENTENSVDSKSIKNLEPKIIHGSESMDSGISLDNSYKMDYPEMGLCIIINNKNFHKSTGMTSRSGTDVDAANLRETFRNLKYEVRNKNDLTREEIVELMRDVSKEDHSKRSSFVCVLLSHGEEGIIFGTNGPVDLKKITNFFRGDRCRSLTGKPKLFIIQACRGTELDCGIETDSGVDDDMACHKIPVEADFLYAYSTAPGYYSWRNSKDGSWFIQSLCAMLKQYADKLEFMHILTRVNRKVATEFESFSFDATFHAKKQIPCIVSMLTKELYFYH
Broad substrate specificity ATP-binding cassette transporter ABCG2 (Homo sapiens), sequence (Q9UNQ0 whole entry, looked up): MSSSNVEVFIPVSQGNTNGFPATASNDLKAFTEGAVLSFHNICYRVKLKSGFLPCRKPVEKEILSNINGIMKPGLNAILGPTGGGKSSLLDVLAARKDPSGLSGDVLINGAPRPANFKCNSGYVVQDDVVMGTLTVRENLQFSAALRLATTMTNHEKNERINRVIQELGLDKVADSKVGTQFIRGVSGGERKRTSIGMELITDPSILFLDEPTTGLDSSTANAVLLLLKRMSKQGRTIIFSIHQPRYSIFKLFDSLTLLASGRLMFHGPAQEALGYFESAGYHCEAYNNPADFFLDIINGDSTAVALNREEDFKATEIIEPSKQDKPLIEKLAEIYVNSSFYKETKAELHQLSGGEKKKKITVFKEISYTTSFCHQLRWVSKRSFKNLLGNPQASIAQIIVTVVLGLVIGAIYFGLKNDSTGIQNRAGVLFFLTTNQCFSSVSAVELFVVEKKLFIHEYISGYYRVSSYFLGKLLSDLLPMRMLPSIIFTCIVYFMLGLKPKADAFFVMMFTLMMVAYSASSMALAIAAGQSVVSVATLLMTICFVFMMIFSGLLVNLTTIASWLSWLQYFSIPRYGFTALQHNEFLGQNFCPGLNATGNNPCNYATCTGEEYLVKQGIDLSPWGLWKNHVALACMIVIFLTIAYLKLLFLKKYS

CNC(=O)Oc1ccccc1OC(C)C
active: [13] 3.17 µM
not listed: [15] | [16]
inactive: all other assays above

OCCOc1ccccc1
active: [13] 50 µM
inactive: all other assays above

CCOCN(C(=O)CCl)c1c(C)cccc1CC
active: [1] 82.5 µM | [3] 78.9 µM | [7] 93.3 µM | BCL2L11 (gene 10018) 67.5 µM | [8] 79.4 µM | [13] 0.077 µM | [14] 89.5 µM
inactive: all other assays above

C[C@H]1[C@H](c2ccc(Cl)cc2)SC(=O)N1C(=O)NC1CCCCC1
inactive: [3] | [4] | [6] | Caspase-3 (Homo sapiens) | [10] | [12]
active: [1] 76.5 µM | [2] 39.7 µM | [15] 79.7 µM | [16] 32.1 µM | [5] 77.2 µM | [7] 36.7 µM | BCL2L11 (gene 10018) 67.2 µM | [8] 36.8 µM | [9] 76 µM | [11] 83.9 µM | [13] 81.7 µM | [14] 89 µM

N#Cc1c(Cl)c(Cl)c(Cl)c(C#N)c1Cl
active: [1] 47.1 µM | [5] 23.9 µM | [11] 13.7 µM
not listed: [16]
inactive: all other assays above

Clc1ccccc1-c1nnc(-c2ccccc2Cl)nn1
active: [2] 5.64 µM | [11] 17.3 µM | [13] 7.28 µM | [14] 15.3 µM
inactive: all other assays above

CC(C)(C)C(O)/C(=C\c1ccc(Cl)cc1Cl)n1cncn1 (stereo not drawn)
active: [1] 25.1 µM | [15] 88.9 µM | [3] 50 µM | [16] 22 µM | [5] 59.4 µM | [7] 19.8 µM | BCL2L11 (gene 10018) 79.8 µM | [8] 25.3 µM | [9] 21.8 µM | [12] 80.6 µM | [13] 0.748 µM | [14] 4.01 µM
inactive: [2] | [4] | [6] | Caspase-3 (Homo sapiens) | [10] | [11]

CC1(C)C(C=C(Cl)Cl)C1C(=O)OC(C#N)c1ccc(F)c(Oc2ccccc2)c1 (stereo not drawn)
active: [2] 21.4 µM | [11] 20.2 µM | [13] 18.4 µM | [14] 20.7 µM
inactive: all other assays above

CC[C@H](C)[C@H]1O[C@]2(C=C[C@@H]1C)C[C@@H]1C[C@@H](C/C=C(\C)[C@@H](O[C@H]3C[C@H](OC)[C@@H](O[C@H]4C[C@H](OC)[C@@H](O)[C@H](C)O4)[C@H](C)O3)[C@@H](C)/C=C/C=C3\CO[C@@H]4[C@H](O)C(C)=C[C@@H](C(=O)O1)[C@]34O)O2 (tested in a mixture with another compound)
active: [1] 15.8 µM | [2] 13.7 µM | [15] 52.2 µM | [3] 30.2 µM | [16] 9.57 µM | [5] 7.73 µM | BCL2L11 (gene 10018) 10.7 µM | [8] 13.6 µM | [9] 9.08 µM | [11] 10.9 µM | [13] 11 µM | [14] 11.6 µM
inactive: [4] | [6] | [7] | Caspase-3 (Homo sapiens) | [10] | [12]

CCc1ccc(C(=O)NN(C(=O)c2cc(C)cc(C)c2)C(C)(C)C)cc1
active: [2] 50 µM | [16] 50 µM | [7] 50 µM | [13] 92.4 µM | [14] 2.71 µM
inactive: all other assays above

CC(C)N(C(=O)COc1nnc(C(F)(F)F)s1)c1ccc(F)cc1
active: [1] 50 µM | [3] 19.4 µM | [7] 37.6 µM | [8] 78.4 µM
inactive: all other assays above

N#CN
inactive: all assays above
